From PubChem
Only some compounds are listed: those with a hit (about 3.8% of all), similar ones and a draw of the others.
Beta2AR agonist: human beta-2 adrenergic receptor agonism by FAP; Am2.2-beta2AR cells, FAP receptor internalization, flow cytometry; response, % (test concentration not listed); 340,000 tested, 0.43% active; P07550;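 active = response above a set limit, near 3 SD of response in nonfluorescent compounds, cut at about 42% in these data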
Target sequence (P07550 whole entry, looked up): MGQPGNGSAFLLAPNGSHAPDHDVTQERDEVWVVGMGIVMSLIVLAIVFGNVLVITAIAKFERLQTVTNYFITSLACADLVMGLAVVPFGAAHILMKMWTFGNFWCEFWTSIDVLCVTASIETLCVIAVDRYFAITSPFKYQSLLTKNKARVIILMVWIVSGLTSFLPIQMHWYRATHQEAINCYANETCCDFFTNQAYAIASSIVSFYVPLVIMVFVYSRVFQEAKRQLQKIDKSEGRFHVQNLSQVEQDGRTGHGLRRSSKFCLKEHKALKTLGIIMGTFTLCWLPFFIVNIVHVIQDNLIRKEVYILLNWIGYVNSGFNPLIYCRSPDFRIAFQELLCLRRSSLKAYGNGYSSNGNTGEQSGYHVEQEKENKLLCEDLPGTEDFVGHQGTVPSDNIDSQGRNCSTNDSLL
PfHsp90 yeast 2: reduces growth (ATP signal) of yeast expressing P. falciparum Hsp90 | S. cerevisiae expressing PfHsp90, BacTiter-Glo ATP, 48 h; yeast lacking PDR1 and PDR3 efflux regulators | inhibition, % at 9.4 µM | 310,000 tested, 0.32% active | AID 504621;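 active = every replicate shows inhibition above about 80%, whatever the replicate mean, limit read from the data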;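 also: 0% = DMSO neutral controls and 100% = 20 µM radicicol positive controls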
tim23-1 inh: tim23-1 yeast growth inhibition; S. cerevisiae tim23-1 growth, BacTiter-Glo luminescence, 24 h; 330,000 tested, 1.3% active; inhibition, % at 20 µM;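 active = growth inhibition of the mutant yeast at or above 50%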;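 also: temperature-sensitive mutant grown at 25 °C; plate controls were DMSO-treated mutant yeast for no effect and medium wells lacking yeast for full effect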
tim10-1 inh: inhibits growth of tim10-1 mutant yeast; inhibition, % at 20 µM; S. cerevisiae tim10-1 ts strain growth, BacTiter-Glo, 24 h; 330,000 tested, 2.2% active;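 active = inhibition of at least 40%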;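 also: mutant grown at 25 °C; 0% = DMSO wells with yeast and 100% = wells holding no yeast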
TIM10 inh: inhibits growth of TIM10 yeast strain; S. cerevisiae TIM10 strain growth, BacTiter-Glo luminescence, 24 h; 330,000 tested, 1.4% active; inhibition, % at 10 µM;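 active = inhibition of 40% or more at the single tested concentration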;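 also: wild-type TIM10 isogenic control strain grown at permissive 25 °C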
TIM10 conf: TIM10 yeast growth inhibition, confirmed. shares compounds with TIM10 inh. S. cerevisiae tim10 strain growth, BacTiter-Glo luminescence, 24 h. inhibition, % at 10 µM. 4,600 tested, 63% active. AID 463215;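 active = inhibition of yeast growth at or above a set limit in either of two replicates at 10 µM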;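 also: this counterscreen used the strain with wild-type TIM10; 0% = yeast with DMSO and 100% = medium wells lacking yeast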
The depositor's hits bear a star; · = no result shown.

SMILES	Beta2AR agonist	PfHsp90 yeast 2	tim23-1 inh	tim10-1 inh	TIM10 inh	TIM10 conf
COc1cc(N=C2C(=O)N3c4c(cccc42)C(C)=CC3(C)C)cc(OC)c1	17	-7	28	20	16	·
COc1ccc(OCC(=O)Nc2ccc(S(=O)(=O)N(C)c3ccccc3)cc2)cc1	-2	-6	30	22	22	·
C/C(=N\NC(=O)c1ccccc1Cl)c1ccccn1	6	0	-9	-10	-1	·
CC(Sc1nnc(C2CC2)n1C1CC1)C(=O)c1ccc(F)cc1 (stereo unspecified)	9	7	11	0	7	·
Cc1noc(C)c1COc1ccc(C(=O)OCC(=O)N2CC3(C)CC2CC(C)(C)C3)cc1 (stereo unspecified)	7	6	35	37	44*	31*
Cn1c2ccccc2c(=O)c2c(=O)n(Cc3ccco3)c(-c3ccc(F)cc3)nc21	-3	4	18	-7	18	·
Cc1ccc(NC(=O)COc2ccc(N(C)C(=O)C(C)(C)C)cc2)cc1S(=O)(=O)N1CCCCC1	4	-9	5	9	7	·
COC(=O)C1=C(C)N(c2ccc(C)cc2)/C(=C/c2cccs2)C1=O	-11	·	34	38	43*	32*
N#Cc1ccc(N)cc1OCCCN1CCCCC1	-3	1	·	·	·	·
Fc1ccc2nc(Nc3ccccc3)sc2c1	-9	-23	24	30	43*	30
CCOC(=O)N1CCN(C(=O)c2c[nH]c3ccc(S(=O)(=O)N(C)c4ccc(OCC)cc4)cc3c2=O)CC1	-2	44	2	5	4	·
CC(=O)OCCCN1C(=O)c2cccc3cc(Br)cc(c23)C1=O	·	·	22	-9	61*	1
COc1ccc(-c2n[nH]c(C)c2-c2ccc(Cl)cc2)c(O)c1OC	23	·	19	23	42*	33*
COC(=O)c1cc(NC(=O)c2cccc(F)c2)cc(C(=O)OC)c1	3	10	33	2	48*	31*
NC(=O)/C=C\c1cn(-c2ccccc2)nc1-c1ccc2c(c1)OCCO2	-1	10	18	-12	15	·
Cc1ccc(O)c(-c2cc(-c3ccccc3[N+](=O)[O-])[nH]n2)c1	2	0	47	28	42*	4
CC(Sc1nc2ccccc2c(=O)n1CCCN1CCOCC1)C(=O)N1CCc2ccccc21 (stereo unspecified)	2	-6	·	·	·	·
COc1ccc(Cc2nc3ccc(C(=O)N(C)C(C)c4ccon4)cc3o2)cc1 (stereo unspecified)	2	-12	26	22	8	·
O=S(Cc1ccc(Br)cc1)Cc1nnc(SCc2c(Cl)cccc2Cl)n1-c1ccccc1 (stereo unspecified)	2	9	42	26	41*	23
CC(C)CCOP(=O)(c1ccc(N(C)C)cc1)C(O)c1ccccc1F (stereo unspecified)	1	3	29	32	50*	41*
Cc1ccc(NS(=O)(=O)c2ccc(NC(=O)c3ccc(Br)o3)cc2)c(C)c1	0	·	17	26	42*	2
CCOC(=O)C1=C(C)N(c2ccc(C)c(C)c2)C(=O)/C1=C\c1ccco1	-6	-16	32	27	24	·
COc1ccc(S(=O)(=O)N(Cc2nc3ccccc3c(=O)[nH]2)C2CCCC2)cc1	-1	-5	30	30	42*	13
N#CC1(NC(=O)CSc2nnc3n2CCCCC3)CCCCC1	0	9	-5	-3	81*	7
c1ccc2[nH]c(NN=C3CCCCCC3)nc2c1	-14	-6	-3	14	2	·
SMILES	Beta2AR agonist	PfHsp90 yeast 2	tim23-1 inh	tim10-1 inh	TIM10 inh	TIM10 conf
O=C(NC(=S)NNC(=O)c1ccccc1O)c1cccc([N+](=O)[O-])c1	3	11	20	-18	42*	56*
CCNC(=S)N/N=C/c1cc(C)n(-c2ccc(Cl)cc2)c1C	-9	7	29	33	50*	16
O=C(Nc1sc2c(c1C(=O)c1ccccc1)CCCC2)c1cccnc1	-21	-5	44	18	14	·
CC1CCN(c2ccccc2NC(=S)NC(=O)c2ccco2)CC1	-6	-3	34	34	43*	40*
CCc1ccc(-c2cc(C)no2)cc1S(=O)(=O)NCCc1ccc(OC)c(OC)c1	-13	-34	26	24	6	·
CC1(C)Cc2c(C#N)c(N3CCN(C(=O)c4ccco4)CC3)nc(Cc3ccccc3)c2CO1	10	-7	18	28	42*	5
O=C(C#Cc1ccccc1)c1cccc([N+](=O)[O-])c1	67*	152*	17	-63	72*	70*
